In PubChem BioAssay (NCI) one finds growth data, which are given here for 8 compounds.

Holding throughout (assay): NCI-60 one-dose screen, 48 h (100 = growth as untreated, 0 = no growth, -100 = all killed)
For assay [1], the system named is SK-MEL-2 melanoma. The conditions noted are these: 10 µM unless noted.
Assay [2] concerns EKVX NSCLC. As to conditions: 10 µM unless noted.
In assay [3] the test system is SN12C renal. The conditions noted are these: 10 µM unless noted.
For assay [4], the system named is UO-31 renal. The conditions noted are these: 10 µM unless noted.
The test system of assay [5] is TK-10 renal. The conditions noted are these: 10 µM unless noted.
Assay [6] concerns ACHN renal. The conditions noted are these: 10 µM unless noted.
In assay [7] the test system is CAKI-1 renal. As to conditions: 10 µM unless noted.
Assay [8] concerns A498 renal. The conditions noted are these: 10 µM unless noted.
The subject of assay [9] is MOLT-4 leukemia. As to conditions: 10 µM unless noted.
Assay [10] concerns SR leukemia. The conditions noted are these: 10 µM unless noted.
For assay [11], the system named is RPMI-8226 leukemia. The conditions noted are these: 10 µM unless noted.
Assay [12] deals with OVCAR-8 ovarian. As to conditions: 10 µM unless noted.
Assay [13] deals with OVCAR-5 ovarian. The conditions noted are these: 10 µM unless noted.
Assay [14] deals with OVCAR-4 ovarian. The conditions noted are these: 10 µM.
Assay [15] concerns IGROV1 ovarian. As to conditions: 10 µM unless noted.
The subject of assay [16] is OVCAR-3 ovarian. The conditions noted are these: 10 µM unless noted.
In assay [17] the test system is HS 578T breast. As to conditions: 10 µM unless noted.
The test system of assay [18] is NCI/ADR-RES ovarian. As to conditions: 10 µM unless noted.
Assay [19] relates to CCRF-CEM leukemia. As to conditions: 10 µM unless noted.
Assay [20] concerns SK-OV-3 ovarian. As to conditions: 10 µM unless noted.

Molecules are shown by their SMILES. This is part of a sample that, as a whole, favours compounds with a hit. Of some 83,000 tested, about 20% had one in any assay.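 Compound tested at a single concentration for 48 hours in 96-well plates; a percent growth value below 10 was scored as active.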 Unmarked numbers belong to inactive results. The source made the active and inactive calls.

On to `C[C@]12CCc3nc(Nc4ccccc4)sc3C1=CC[C@@H]1[C@@H]2CC[C@]2(C)/C(=N/NC(N)=S)CC[C@@H]12`, for which the growth was 66.9% in [1]; 78.2% in [2]; 49.2% in assay [3]; 60% in assay [4]; 38.3% in assay [5]; 31.6% in assay [6]. Also, the growth was 49.6% in assay [7]; 48% in assay [8]; 8.01% (active) in assay [9]; 13.1% in assay [10]; -1.05% (active) in assay [11]; 56.9% in [12]. Further, the growth is 91.5% in assay [13]; 35.9% in [14]; 69.1% in assay [15]; -21.2% (active) in assay [16]; 55.9% in [17]; 53.6% in assay [18].

Turning to `O=C1C(Cl)=C(Nc2ccc3cn[nH]c3c2)C(=O)c2ccccc21`, the growth was -28.6% (active) in assay [1]; -64.7% (active) in [2]; -42.9% (active) in [3]; -97.7% (active) in assay [4]; 19.8% in assay [5]; 41.1% in assay [6]. The growth in assay [7] was -94.4% (active); in assay [19] it was -43.8% (active); in assay [9], -38.4% (active); in [10] it was -52% (active); in assay [11], -54.7% (active); in assay [12] it was -58.2% (active). In addition, the growth in assay [13] was -37.9% (active); in assay [14], -98.9% (active); in assay [20], 87.2%; in assay [15] it was -83.5% (active); in [16], -100% (active); in assay [17], -50.4% (active). The growth in assay [18] was -67.5% (active).

In the case of `CNC(=O)c1cc(Oc2cccc3nc(NC(=O)Nc4cc(C(F)(F)F)cc(C(F)(F)F)c4)ccc23)ccn1`, the growth in assay [1] is 51%; in assay [2] it was 26.7%; in assay [3], 12.1%; in assay [4], 11.7%; in [5], -25% (active); in assay [6] it was -25.8% (active). The growth was 23.6% in assay [7]; 73.3% in assay [19]; 89.5% in [9]; 47.9% in assay [10]; 41.1% in [11]; 37.2% in assay [12]. The growth is 33.3% in [13]; -38.2% (active) in assay [14]; 51.4% in assay [15]; -15% (active) in [16]; 22.2% in assay [17]; 49.5% in assay [18].

Consider `Cc1ccccc1-n1nnc(C(=O)Nc2nc3ccc(F)cc3s2)c1C`, for which the growth in assay [1] is 65.3%; in assay [2], 64.9%; in assay [3], 68.6%; in [4], 58%; in [5], 71.4%; in assay [6] it was 64.7%. Also, the growth is 49.6% in [7]; 66.5% in [19]; 43.7% in assay [9]; 55.9% in assay [10]; 45% in [11]; 73.2% in assay [12]. For the same compound, the growth was 82.2% in assay [13]; 10.6% in assay [14]; 75.7% in assay [15]; 57.9% in [16]; 73.6% in assay [17]; 60.7% in assay [18].

Regarding `C=C(C)[C@@H]1CC[C@]2(C(N)=O)CC[C@]3(C)[C@H](CC[C@@H]4[C@@]5(C)C/C(=C/c6cccnc6)[C@H](O)C(C)(C)[C@@H]5CC[C@]43C)[C@@H]12`, the growth in [1] is -13.2% [100 µM] (active); in [2], 33.8% [100 µM]; in [3], 20% [100 µM]; in assay [4], 12.2% [100 µM]; in assay [5] it was 32.5% [100 µM]; in [6], 9.24% [100 µM] (active). In addition, the growth in assay [7] is 10.7% [100 µM]; in [8], 61.9% [100 µM]; in [9] it was 1.99% [100 µM] (active); in assay [10], 12.8% [100 µM]; in assay [11], 13.1% [100 µM]; in assay [12], 21.9% [100 µM]. For the same compound, the growth in assay [13] was 14.1% [100 µM]; in assay [20], 31.6% [100 µM]; in assay [15], 17.5% [100 µM]; in assay [16] it was 29.1% [100 µM]; in [17], 43.2% [100 µM]; in assay [18] it was 11.3% [100 µM].

For `O=C(N/N=C1\c2ccccc2-c2cccc(C(=O)O)c21)c1ccc(O)cc1`, the growth was 102% in assay [1]; 97.2% in assay [2]; 91.1% in [3]; 80.4% in assay [4]; 98.1% in [5]; 99.5% in assay [6]. For the same compound, the growth in [7] is 86.9%; in [19], 89.9%; in [9] it was 99.8%; in assay [10] it was 110%; in assay [11], 94.2%; in [12], 97.4%. Also, the growth in assay [13] was 102%; in [14] it was 101%; in [20] it was 101%; in [15] it was 97.6%; in assay [16], 96.6%; in assay [17], 82%. The growth in assay [18] is 99.8%.

Turning to `COc1cc(C)cc2oc3oc(=N)c(C(=O)c4ccccc4)cc3c(=O)c12`, the growth in assay [1] is 114%; in assay [2], 106%; in [3], 101%; in [4] it was 79.3%; in assay [5], 105%; in assay [6], 95.5%. The growth in assay [7] is 91.6%; in assay [8], 90.3%; in assay [9] it was 98.1%; in assay [10], 94.5%; in [11], 116%; in assay [12], 105%. Further, the growth was 95.2% in assay [13]; 105% in [14]; 120% in assay [20]; 93.9% in assay [15]; 101% in assay [16]; 106% in [18].

As to `O=C(N/N=C/c1c(Cl)cccc1Cl)c1cccc(Nc2ccnc(C(F)(F)F)c2)c1`, the growth in assay [1] was 92.2%; in assay [2], 74.4%; in assay [3] it was 91%; in [4], 77.4%; in assay [5], 90.8%; in [6] it was 87.5%. In addition, the growth in [7] is 88%; in assay [8], 95.3%; in [9], 88.1%; in assay [10], 106%; in [11], 70.1%; in [12], 89.9%. Further, the growth in assay [13] was 108%; in assay [14] it was 69.3%; in assay [20], 102%; in [16], 137%; in assay [17], 107%.
